Assay [1] can be described thus: inhibitors of Chlamydomonas gravitaxis, primary screen, whole organism, Chlamydomonas reinhardtii, WT vs cilia-less mutant, absorbance, 96-well (AID 463189).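 Further: 0% = wild type cc124 cells in DMSO and 100% = ciliumless bld1 mutant cells.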 As to conditions: OD600 absorbance, 2 days, at 10 µM, stronger effect = higher value.
A short description of assay [2]: inhibitors of mutant huntingtin aggregation, primary screen, imaging, exon1htt(103Q)mCFP cells, high-content imaging (AID 483;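 active means visual image review flags a hit and inhibition of aggregation exceeds 20%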;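 further: compound exposure lasted 3 days before fixation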;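 on nuclei count: percent of the per-plate median nuclei count of sample wells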). As to conditions: exon1htt(103Q)mCFP cell line, aggregate imaging, at 2 µM; inhibition of aggregation: stronger effect = higher value; nuclei count: measured here: cell count, toxicity.
A short description of assay [3]: inhibitors of E-selectin induction by TNFa, primary screen, imaging, HUVEC, immunofluorescence, MLSMR starter and 10KST1 sets (AID 487;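 active means visually confirmed hit in the image check and inhibition above 20%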;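 on inhibition: signal is fraction of cell area covered by stained E-selectin grains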;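 on nuclei count: 100% = median nuclei count of all wells on the same plate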). As to conditions: HUVEC TNFalpha-induced E-selectin immunofluorescence imaging, at 2 µM; inhibition: stronger effect = higher value; nuclei count: measured here: cell number, toxicity.
Assay [4] in a line: DUSP6 inhibitors restoring Erk phosphorylation by chemical complementation, primary imaging in DUSP6-transfected HeLa (AID 609;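 active means compounds giving at least 50% inhibition in the cell-based MKP-3 phosphatase rescue imaging test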;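 on inhibition: phospho-Erk level distribution per well compared with pooled transfected vehicle control wells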). Particulars: HeLa MKP-3 transfected, phospho-Erk imaging KS statistic, at 10 µM, cells stimulated with TPA for 15 min.
The target in assay [5] is Dual specificity protein phosphatase 6 (Homo sapiens) (UniProt Q16828). The description is as above. As to conditions: HeLa MKP-3 transfected, phospho-Erk imaging KS statistic; at 10 µM; stronger effect = higher value; cells stimulated with TPA for 15 min.
The target of assay [6] is Voltage-gated potassium channel subunit beta-2 (Rattus norvegicus) (UniProt P62483). Kind of assay: KvBeta enzyme negative modulators, primary screen, biochemical, NADPH fluorescence (AID 622;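 active means fluorescence slope higher than the sample average by over 3 SD, cut at about -0.22 in these data, passing the limit was not always enough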;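 further: slope of raw intensity against log time taken from 70 to 1610 s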). As to conditions: recombinant KvBeta, 4-cyanobenzaldehyde reduction, at 10 µM, stronger effect = higher value.
The target is the same in assay [7]. Kind of assay: KvBeta positive modulators, primary screen, biochemical, NADPH fluorescence (AID 623;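 active means NADPH fluorescence slope more negative than the mean of all samples by about 3 SD, 99.7% confidence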;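 further: fluorescence intensity change per second fitted from 20 to 320 s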). Particulars: Recombinant KvBeta, NADPH fluorescence decrease slope, 10 min; at 10 µM; stronger effect = lower value.
Assay [8] addresses Alpha-2C adrenergic receptor (Homo sapiens) (UniProt P18825). Kind of assay: modulators of alpha2C/GIRK thallium flux, primary screen, cell-based, HEK293 alpha2C/GIRK1/2 (AID 624;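 active means fluorescence slope after compound addition differing from the mean of all screened samples at 99.7% confidence, in either direction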;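 further: slope of fluorescence ratio to pre-addition baseline per second over 15 to 24 s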). Particulars: thallium flux BTC fluorescence, at 10 µM, actives lie on both sides.
Assay [9] in a line: inhibitors of larval lipid processing in zebrafish, primary screen, whole organism, PED6 fluorescence, gall bladder and intestine (AID 686;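 active means a full or partial loss of lipid-probe fluorescence in the fish gall bladder, intestine or both, judged by eye; inactive means no fluorescence loss, or compound toxic to the fish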;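 further: larvae 5 to 7 days old with five fish per well; signal comes from phospholipase A2 cleavage of quenched PED6 carried via bile; overnight exposure to compound and PED6 before scoring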). Particulars: Zebrafish larvae PED6 lipid processing, fluorescence scoring; screened at 20 µM (by protocol).
Assay [10] in a line: inhibitors of Sendai virus-induced IRF3 signaling, primary screen, TLR/RLR signaling modifier project, cell-based, Sendai virus stimulus, luciferase, 10K MLSCN set (AID 602276;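 active means inhibition at or above 50% at 10 µM; inactive means inhibition below 50%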;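 further: firefly luciferase from ISG56 promoter only with Renilla not read in this screen; 0% = Sendai virus plus DMSO and 100% = medium plus DMSO without virus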). As to conditions: HEK293 RL24 IRF3 luciferase reporter, at 10 µM, stronger effect = higher value.
A short description of assay [11]: inhibitors of poly I:C-induced TLR3 signaling, primary screen, cell-based, poly I:C stimulus, luciferase, 10K MLSCN set (AID 602277;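 active means inhibition of the reporter signal at or above 50%; inactive means inhibition below 50%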). As to conditions: HEK293-TLR3 RL24 IRF3 luciferase reporter, at 10 µM, stronger effect = higher value.
The mark [12] stands for this setting: measured here: cell density z-score.
[13] abbreviates: measured here: nuclear c-Myc green intensity z-score.
The mark [14] stands for this setting: measured here: nuclear pErk red intensity z-score, stronger effect = higher value.

SMILES strings stand for the structures. Where “and” joins values, the source holds several entries; their conditions need not be identical. Identical values can stand only once. Calls of active or inactive are those of the source.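 How the source made its calls, unless noted: active means inhibition at or above 50% relative to wild type and mutant plate controls; inactive means inhibition below 50%.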

Voltage-gated potassium channel subunit beta-2 (Rattus norvegicus), sequence (P62483 whole entry, looked up): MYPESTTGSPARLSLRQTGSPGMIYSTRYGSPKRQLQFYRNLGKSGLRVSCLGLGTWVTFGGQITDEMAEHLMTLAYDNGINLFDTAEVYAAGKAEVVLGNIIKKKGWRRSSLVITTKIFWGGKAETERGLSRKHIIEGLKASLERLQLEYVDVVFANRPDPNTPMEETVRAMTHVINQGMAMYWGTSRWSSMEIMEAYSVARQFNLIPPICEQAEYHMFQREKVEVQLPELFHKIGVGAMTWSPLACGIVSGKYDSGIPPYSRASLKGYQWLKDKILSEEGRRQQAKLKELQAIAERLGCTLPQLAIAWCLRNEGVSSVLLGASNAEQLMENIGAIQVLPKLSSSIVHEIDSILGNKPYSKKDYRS
Alpha-2C adrenergic receptor (Homo sapiens), sequence (P18825 whole entry, looked up): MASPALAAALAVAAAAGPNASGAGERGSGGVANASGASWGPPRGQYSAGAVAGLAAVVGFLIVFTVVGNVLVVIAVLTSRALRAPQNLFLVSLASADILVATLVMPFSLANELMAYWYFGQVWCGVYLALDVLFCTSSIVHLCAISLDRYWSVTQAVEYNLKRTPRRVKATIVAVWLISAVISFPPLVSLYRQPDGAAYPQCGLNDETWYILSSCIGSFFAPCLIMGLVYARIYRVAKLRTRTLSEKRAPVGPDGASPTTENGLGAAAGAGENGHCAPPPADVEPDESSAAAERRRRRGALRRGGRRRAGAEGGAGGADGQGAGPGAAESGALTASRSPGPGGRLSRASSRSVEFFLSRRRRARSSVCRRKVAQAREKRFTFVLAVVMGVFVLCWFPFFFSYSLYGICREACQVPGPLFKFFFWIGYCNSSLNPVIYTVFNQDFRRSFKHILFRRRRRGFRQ
Dual specificity protein phosphatase 6 (Homo sapiens), sequence (Q16828 whole entry, looked up): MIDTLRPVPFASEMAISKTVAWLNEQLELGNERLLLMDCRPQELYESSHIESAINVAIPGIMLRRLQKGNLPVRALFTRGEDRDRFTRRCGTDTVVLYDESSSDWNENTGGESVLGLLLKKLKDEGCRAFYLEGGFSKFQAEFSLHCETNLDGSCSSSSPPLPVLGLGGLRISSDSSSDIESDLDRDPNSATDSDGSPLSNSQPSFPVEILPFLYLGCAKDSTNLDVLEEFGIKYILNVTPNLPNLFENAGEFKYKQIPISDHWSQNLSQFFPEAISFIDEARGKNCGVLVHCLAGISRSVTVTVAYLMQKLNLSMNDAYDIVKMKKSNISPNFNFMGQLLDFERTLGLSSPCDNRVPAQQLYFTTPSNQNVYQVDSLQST

On to `CC(C)NC[C@@H](O)COc1ccc(CC(N)=O)cc1`, for which the inhibition in assay [1] was -8.19% (inactive).

On to `CCCCCCCCCCCCCCCC(=O)NCC(COP(=O)([O-])OCC[N+](C)(C)C)OCC` (stereo unspecified), for which the inhibition in assay [1] was -1.73% (inactive).

Take `N[C@@H](CCCC(=O)O)C(=O)O`: the inhibition in assay [1] is 6.53% (inactive).

For `O=C(O)/C(=C/c1c(C(=O)O)[nH]c2cc(Cl)cc(Cl)c12)c1ccccc1`, in assay [1], the inhibition was -3.38% (inactive).

For the compound `CC(C)C[C@H](NC(=O)C1OC1C(=O)O)C(=O)NCCCCN=C(N)N` (stereo partly specified), in assay [1], the inhibition is -4.58% (inactive).

In the case of `NCCC1CCCC(CCN)N1` (stereo unspecified), in assay [1], the inhibition is 5.08% (inactive).

With `CNC(=O)[C@H]1O[C@@H](n2cnc3c(N)ncnc32)C(O)[C@H]1O` (stereo partly specified), the inhibition in [1] is 1.69% (inactive).

As for `N[C@@H](Cc1ccc(F)cc1)C(=O)O`, the inhibition in assay [1] was 2.39% (inactive).

Turning to `CN1CCc2c(cc(O)c(O)c2Cl)C(c2cccc(Cl)c2)C1` (stereo unspecified), the inhibition in assay [1] was -5.57% (inactive).

As to `C/C=C1\C(=O)CC2C3CCC4=CC(=O)CC[C@]4(C)C3CC[C@]12C` (stereo partly specified), the inhibition in assay [1] is 0.131% (inactive).

Take `COc1ccc(NC(=O)/C=C/c2ccc(Cl)cc2)cc1`: the inhibition in assay [1] was 6.25% (inactive).

As to `CSc1ccc(C(=O)c2[nH]c(=O)[nH]c2C)cc1`, the inhibition in assay [1] is -1.05% (inactive).

Take `Nc1ncnc2c1nc(Sc1ccc(Cl)cc1)n2C1OC2COP(=O)(O)O[C@@H]2[C@@H]1O` (stereo partly specified): the inhibition in assay [1] was 9.99% (inactive).

For the compound `COc1cc(CNC(=O)CCCCCCC(C)C)ccc1O`, in [1], the inhibition was -1.4% (inactive).

Take `CSc1nc(N)c2ncn([C@@H]3O[C@H](COP(=O)(O)OP(=O)(O)O)[C@H](O)C3O)c2n1` (stereo partly specified): the inhibition in assay [1] is 6.63% (inactive).

With `CCCCC#Cc1nc(N)c2ncn([C@@H]3O[C@H](C(=O)NCC)[C@@H](O)[C@H]3O)c2n1`, the inhibition in [1] was -3.94% (inactive).

In the case of `N[C@@H](Cc1c[nH]c2ccccc12)C(=O)O`, the inhibition in assay [1] is 5.27% (inactive).

For the compound `O=c1ccn([C@@H]2O[C@H](COP(=O)(O)OP(=O)(O)O)[C@@H](O)[C@H]2O)c(=O)[nH]1`, in assay [1], the inhibition is 13.9% (inactive).

For the compound `O=c1[nH]c2ccccc2n1CCCN1CCN(C(c2ccccc2)c2ccccc2)CC1`, the inhibition of aggregation in [2] is 0% (inactive). Besides, the figures for the nuclei count in [2] and in assay [3] were 107% and 123%, respectively. Further, the inhibition in assay [3] was -139% (inactive); in assay [5] it was 1.48% (inactive); in assay [1], 0.779% (inactive) and 19.8% (inactive); in assay [10], 18.3% (inactive); in [11], 35.4% (inactive). The z-score is -0.406 in [4] (setting [12]), -0.951 in assay [4] (setting [13]) and 1.42 in assay [4] (setting [14]). Also, the fluorescence slope in [6] was -0.492 (inactive). The NADPH fluorescence slope in [7] was 1.6e-07 (inactive). Besides, in assay [8], the slope was 0.00471 (inactive). Besides, in assay [9], the compound was called inactive.

For the compound `Cc1cccc(Nc2ccccc2C(=O)O)c1C`, the inhibition of aggregation in assay [2] was -13.5% (inactive). In addition, the results for the nuclei count in assay [2] and in assay [3] were 100% and 118%, respectively. For the same compound, the inhibition in assay [3] is -91.2% (inactive); in assay [5] it was 19% (inactive); in assay [1] it was 25.5% (inactive); in [10], 8.41% (inactive); in assay [11], 14% (inactive). The results for the z-score in [4] (setting [12]), in [4] (setting [13]) and in assay [4] (setting [14]) were -1.12, 0.675 and -0.849, respectively. Besides, the fluorescence slope in assay [6] was -0.511 (inactive). Further, the NADPH fluorescence slope in assay [7] is -5.8e-05 (inactive). The slope in assay [8] is 0.00454 (inactive). The result in [9] was inactive.

Turning to `CC(=O)OC[C@H]1O[C@@H](n2ncc(=O)[nH]c2=O)[C@H](OC(C)=O)[C@@H]1OC(C)=O`, the inhibition of aggregation in assay [2] is 14.3% (inactive). Moreover, the nuclei count in assay [2] came to 77.3%; in [3], 116%. Moreover, the inhibition is -22.1% (inactive) in [3]; -0.828% (inactive) in assay [5]; -10.6% (inactive) in assay [1]; 13.3% (inactive) in assay [10]; -14.5% (inactive) in [11]. Further, the values for the z-score in assay [4] (setting [12]), in assay [4] (setting [13]) and in [4] (setting [14]) were 1.58, -1.02 and 0.322, respectively. In addition, in [6], the fluorescence slope is -0.468 (inactive). The NADPH fluorescence slope in assay [7] was -5.4e-05 (inactive). Also, the slope in assay [8] was 0.0044 (inactive).

With `O=C1CCc2cc(OCCCCc3nnnn3C3CCCCC3)ccc2N1`, the inhibition of aggregation in assay [2] is 14.7% (inactive). Moreover, the nuclei count in [2] amounted to 106%; in assay [3], 136%. For the same compound, the inhibition in assay [3] is -114% (inactive); in assay [5], 27.1% (inactive); in assay [1] it was 3.02% (inactive) and 2.15% (inactive); in assay [10] it was -3.33% (inactive); in assay [11], 20.5% (inactive). In addition, the figures for the z-score in assay [4] (setting [12]), in [4] (setting [13]) and in [4] (setting [14]) were 0.404, -0.117 and -0.524, respectively. Besides, the fluorescence slope in [6] was -0.456 (inactive). Also, the NADPH fluorescence slope in [7] was -6.4e-05 (inactive). The slope in [8] is 0.00334 (inactive). Moreover, in assay [9], the compound was classed as inactive.

For the compound `OCCOCCN1CCN(C(c2ccccc2)c2ccc(Cl)cc2)CC1` (stereo unspecified), in [2], the inhibition of aggregation is 2.8% (inactive). Also, the nuclei count was determined as 101% in [2] and 139% in [3]. Further, the inhibition in assay [3] was -65.7% (inactive); in assay [5], -0.828% (inactive); in [1], -13.4% (inactive); in assay [10], 14.5% (inactive); in assay [11], 34.4% (inactive). Moreover, the z-score in assay [4] (setting [12]) was -1.36; in assay [4] (setting [13]), 1.18; in assay [4] (setting [14]) it was 1.19. Moreover, the fluorescence slope in assay [6] was -0.46 (inactive). For the same compound, the NADPH fluorescence slope in assay [7] is 2.2e-05 (inactive). The slope in assay [8] is 0.00446 (inactive). Also, in assay [9], the compound was called inactive.

`CCOC(=O)C1=C(C)NC(C)=C(C(=O)OC)C1c1cccc([N+](=O)[O-])c1` (stereo unspecified): the inhibition of aggregation in assay [2] is -10.5% (inactive). Moreover, the figures for the nuclei count in assay [2] and in assay [3] were 97.3% and 103%, respectively. For the same compound, the inhibition in assay [3] is -50.3% (inactive); in assay [5] it was 19% (inactive); in assay [1], 5.78% (inactive) and 6.95% (inactive); in assay [10], 12.9% (inactive); in assay [11], 43.8% (inactive). The z-score came to 1.1 in [4] (setting [12]), 0.446 in assay [4] (setting [13]) and 0.0067 in assay [4] (setting [14]). The fluorescence slope in assay [6] is -0.475 (inactive). Also, the NADPH fluorescence slope in assay [7] was -2e-05 (inactive). Also, the slope in assay [8] is 0.00369 (inactive).

As to `Cc1cc(C(C)(C)C)c(O)c(C)c1CC1=NCCN1`, in [2], the inhibition of aggregation was 2.2% (inactive). The nuclei count was found to be 87.4% in assay [2] and 134% in assay [3]. Further, the inhibition was -50.7% (inactive) in [3]; -2.29% (inactive) in [5]; 6.18% (inactive) and -2.62% (inactive) in [1]; 16.9% (inactive) in [10]; 24.3% (inactive) in assay [11]. Also, the figures for the z-score in assay [4] (setting [12]), in [4] (setting [13]) and in assay [4] (setting [14]) were 0.182, 0.896 and -0.366, respectively. The fluorescence slope in assay [6] is -0.367 (inactive). In addition, the NADPH fluorescence slope in [7] was -2.8e-05 (inactive). Also, the slope in assay [8] is 0.00482 (inactive). Moreover, the call in assay [9] was inactive.

The values are drawn from PubChem BioAssay.
